# Test results as given in PubChem BioAssay (NCI).
# The panel holds about 83,000 compounds, 20% with a hit somewhere; the sample as a whole holds those more often.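 Testing used 96-well plates and a 48-hour single-concentration exposure. Example: -40 means 40% of the starting cells died.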 Values without a mark were called inactive. The source made the active and inactive calls. Rule for the calls: active = growth percent below 10; inactive = the rest.
# Experiments:
# Experiment in all cases: NCI-60 one-dose screen, 48 h (100 = growth as untreated, 0 = no growth, -100 = all killed)
# Settings in all cases: 10 µM unless noted
# RPMI-8226 leukemia = tested on: RPMI-8226 leukemia
# OVCAR-8 ovarian = tested on: OVCAR-8 ovarian
# OVCAR-5 ovarian = tested on: OVCAR-5 ovarian
# OVCAR-4 ovarian = tested on: OVCAR-4 ovarian
# SK-OV-3 ovarian = tested on: SK-OV-3 ovarian
# IGROV1 ovarian = tested on: IGROV1 ovarian
# OVCAR-3 ovarian = tested on: OVCAR-3 ovarian
# HS 578T breast = tested on: HS 578T breast
# NCI/ADR-RES ovarian = tested on: NCI/ADR-RES ovarian
# BT-549 breast = tested on: BT-549 breast
# MDA-MB-435 melanoma = tested on: MDA-MB-435 melanoma
# SW-620 colon = tested on: SW-620 colon
# MCF7 breast = tested on: MCF7 breast
# HCT-116 colon = tested on: HCT-116 colon
# HCC-2998 colon = tested on: HCC-2998 colon
# KM12 colon = tested on: KM12 colon
# T-47D breast = tested on: T-47D breast
Compound,growth (RPMI-8226 leukemia),growth (OVCAR-8 ovarian),growth (OVCAR-5 ovarian),growth (OVCAR-4 ovarian),growth (SK-OV-3 ovarian),growth (IGROV1 ovarian),growth (OVCAR-3 ovarian),growth (HS 578T breast),growth (NCI/ADR-RES ovarian),growth (BT-549 breast),growth (MDA-MB-435 melanoma),growth (SW-620 colon),growth (MCF7 breast),growth (HCT-116 colon),growth (HCC-2998 colon),growth (KM12 colon),growth (T-47D breast) [%]
Cc1ncc(C(=O)Nc2ccc(CN3CCN(C)CC3)c(C(F)(F)F)c2)cc1C#Cc1c(N)ncc2ccc(F)cc12,-43.6% (active),-74.8% (active),-45.3% (active),-58.6% (active),41.4%,-76% (active),-23.4% (active),-1.46% (active),-29.7% (active),23.6%,-66.5% (active),-72.1% (active),-72.6% (active),-72% (active),39.1%,-80.7% (active),–
CCOC(=O)CNS(=O)(=O)CC(=O)c1ccccc1,96.1%,108%,101%,85.4%,105%,94.6%,126%,124%,102%,86.4%,99.7%,110%,–,–,92.2%,108%,91.9
COc1ccc(C(=O)N2N=C(c3ccc(Br)cc3)CC2c2cn(-c3ccccc3)nc2-c2ccccc2)cc1 (centres undefined),67.9%,31.5%,101%,67.5%,76.6%,85.2%,53.4%,85.2%,41.5%,87.7%,48.6%,29.6%,33.8%,-23.3% (active),55.9%,55.6%,61.1
CCC(C)(CC)c1ccc(O)c(C)c1,98.8%,109%,109%,109%,93.4%,106%,116%,101%,102%,98.9%,109%,107%,99%,96.6%,116%,107%,–
CCOc1ccc(Br)cc1/C=C(\C#N)c1ccc([N+](=O)[O-])cc1,84.7%,70%,94.6%,45.2%,44.4%,71.4%,65.8%,7.59% (active),85.2%,96.5%,85%,86.6%,23.4%,67.9%,–,94.5%,66.4
COc1cc(CCNc2cnc3cc(N)cc(N)c3n2)cc(OC)c1,86%,98.6%,92.3%,93.8%,168%,103%,92.6%,132%,105%,113%,115%,111%,96.9%,103%,139%,106%,–
COc1cc(N2C(=O)C=CC2=O)ccc1N1C(=O)C=CC1=O,103%,110%,103%,102%,110%,115%,104%,102%,106%,95.3%,109%,85.4%,98.8%,107%,114%,109%,77.4
O=C(NC(=S)NNC(=S)NNc1ccccc1)c1ccccc1,19.8%,20.9%,59.7%,84.8%,89.9%,33.4%,71.6%,15.2%,75.4%,49.5%,4.94% (active),24.4%,8.12% (active),24.3%,50.7%,59%,18.4
Cc1ccc(C(=O)C(Br)C(Br)c2ccccc2)cc1 (centres undefined),48.2%,96.6%,102%,71.9%,114%,62.5%,61.7%,98.2%,105%,104%,99.8%,27.8%,25.7%,–,116%,99.1%,71.5
COc1cc2oc(-c3ccc(NC(=O)c4ccccc4)cc3)cc(=O)c2c(OC)c1OC,73.7%,77.9%,86.6%,64.6%,101%,84.2%,92.9%,80.7%,89.4%,75.6%,95%,93.2%,75%,91.3%,89.8%,90.6%,–
C/C=C(/C)C(=O)OC1C=C(CO)C(=O)C(OC(=O)C2(C)OC2C)C1C(C)C (centres undefined),-37.4% (active),4.08% (active),-40% (active),13.6%,44.3%,-31.2% (active),-46.9% (active),30.9%,6.41% (active),-7.25% (active),-31.8% (active),-26.8% (active),8.26% (active),-58.9% (active),-87.6% (active),-56.3% (active),–
COc1cccc(CNC(=O)c2cccc(C3CC(=O)c4c(cc(OC)c(OC)c4OC)O3)c2)c1 (centres undefined),32.9%,67.1%,89.1%,78.3%,81.7%,46.5%,12.6%,102%,41.7%,32.8%,-42.4% (active),34.9%,25.3%,18.5%,95.2%,41.8%,–
Cc1ccc(C(=O)Nc2ccc(CN3CCN(C)CC3)c(C(F)(F)F)c2)cc1C#Cc1cnc(N)c2ccc(F)cc12,-59.4% (active),-70.9% (active),-90.2% (active),-60.8% (active),1.66% (active),-82.9% (active),-83.3% (active),-30.2% (active),-52.4% (active),-95.9% (active),-93.2% (active),-83.6% (active),-79.7% (active),-96.5% (active),-78.5% (active),–,–
COC(=O)C1CC(=O)N(C(=O)Nc2ccc(Cl)cc2Cl)C1 (centres undefined),98.9%,99.1%,101%,117%,88.4%,107%,111%,82.9%,99.6%,95.9%,107%,105%,87.6%,–,107%,104%,–
CCOC(=O)C(C)C(C)(O)c1ccccc1 (centres undefined),89.9%,107%,104%,89.6%,102%,101%,107%,98.4%,99.5%,105%,102%,114%,93.6%,97.1%,84.4%,97.7%,97.3
C=CCN(C)C,117%,106%,109%,115%,115%,104%,118%,98.1%,106%,101%,97.1%,105%,101%,105%,110%,108%,117
O=C(NCCCl)Nc1nccnc1OCc1ccc(F)cc1,96.4%,101%,96.6%,104%,93.1%,107%,117%,115%,104%,–,107%,103%,85.1%,104%,113%,–,–
COc1ccccc1C(=O)Nc1cccc(-c2cc(=O)c3c(OC)c(OC)c(OC)cc3o2)c1,6.75% (active),38.7%,81.2%,59.1%,100%,42.9%,51.3%,23.6%,58.3%,45.9%,43.5%,63.4%,53.4%,36.7%,67.8%,38.4%,–
Cc1ncc(C(=O)Nc2ccc(CN3CCN(C)CC3)c(C(F)(F)F)c2)cc1C#Cc1c(N)ncc2ccccc12,-47.5% (active),-85.7% (active),-92.6% (active),-58.8% (active),-2.88% (active),-77.1% (active),-68.9% (active),-25.5% (active),-70% (active),-96.4% (active),-92.3% (active),-60.6% (active),-71.7% (active),-88.2% (active),-89.6% (active),-68.1% (active),–
